# “And” between values parts separate entries of the source, which are not always exact repeats. Equal values may be shown once. Records with an inconclusive call do not appear. Where a call stands in place of a potency, no number is given. More than one record can exist for a structure, and the calls need not agree. Unmarked numbers belong to inactive results. The source made the active and inactive calls. Calls follow the shape of the dose curve; as a rule, active = well fitted curve in the direction sought with a large enough effect; inconclusive = small, poorly fitted or top-dose-only effect, or another doubt; inactive = no such curve, though single readings can be large; an effect the other way counts as inactive or inconclusive.
# Tests used:
# [1] = target: Cytochrome P450 3A7 (Homo sapiens) (UniProt P24462); experiment: Cytochrome P450 family 3 subfamily A member 7 (CYP3A7) small molecule antagonists: luciferase biochemical qHTS assay (AID 1963596); also: nearly all actives have a fitted effect of over 40% in size; also: potency is read from the fitted curve at half-maximal effect
# Cytochrome P450 3A7 (Homo sapiens), sequence (P24462 whole entry, looked up): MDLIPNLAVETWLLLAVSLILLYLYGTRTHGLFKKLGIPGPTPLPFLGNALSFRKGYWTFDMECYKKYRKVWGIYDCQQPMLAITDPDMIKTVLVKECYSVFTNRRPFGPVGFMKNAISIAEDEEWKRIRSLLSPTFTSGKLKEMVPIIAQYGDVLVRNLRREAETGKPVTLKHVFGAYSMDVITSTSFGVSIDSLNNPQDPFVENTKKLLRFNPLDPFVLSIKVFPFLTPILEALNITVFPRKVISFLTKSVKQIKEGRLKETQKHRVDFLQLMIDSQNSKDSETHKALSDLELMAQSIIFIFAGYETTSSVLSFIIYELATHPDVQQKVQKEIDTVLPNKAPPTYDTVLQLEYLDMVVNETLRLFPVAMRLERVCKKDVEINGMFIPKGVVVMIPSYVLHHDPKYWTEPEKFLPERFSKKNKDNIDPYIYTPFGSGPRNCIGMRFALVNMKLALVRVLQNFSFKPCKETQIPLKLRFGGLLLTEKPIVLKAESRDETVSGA
# Summary of the method: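 Enzyme-substrate mix + cpd (DMSO), 10 min RT; + NADPH regen system, 1 h RT; + luciferin detection reagent, 20 min RT; luminescence read. Proluciferin substrate, P450-Glo format, 1536-well qHTS.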
# [2] = Viability qHTS for spleen associated tyrosine kinase inhibitor (SYKi) naive MV4-11 cells (AID 1963823); also: nearly all actives have a fitted effect of over 40% in size; also: potency is read from the fitted curve at half-maximal effect
# Summary of the method: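 Read-out: CellTiter-Glo luminescence. Exposure: 72 hr, 37 C, 5% CO2, 95% humidity. Cells: MV4-11 without SYK inhibitor history, 500/well, qHTS format.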
# [3] = Viability qHTS for spleen associated tyrosine kinase inhibitor (SYKi) drug resistant MV4-11 cells (AID 1963824); also: nearly all actives have a fitted effect of over 35% in size; also: potency is read from the fitted curve at half-maximal effect
# Summary of the method: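 CellTiter-Glo luminescence, read 10 min after reagent addition, reports viability after a 72 hr compound exposure. Cells are an MV4-11 line made resistant to SYK inhibition, seeded at 500 per well onto compound-containing plates.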
# [4] = Cellular viability qHTS for adrenocortical cancer (ACC) cell line NCI-H295R (AID 1963990); also: nearly all actives have a fitted effect of over 60% in size
# Summary of the method: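 CellTiter-Glo ATP luminescence, read 48 h after compound addition, measured viability of NCI-H295R adrenocortical cells grown serum-free with ITS. Final concentrations spanned up to 46 uM. Data normalized to DMSO and doxorubicin, fitted for IC50 and maximal response.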
# [5] = Quantitative highthroughput screen to assess conditional lethalithy of NOMO1 cells grown in RPMI1640 with untreated serum (RPMI+s) (AID 1963876); also: nearly all actives have a fitted effect of over 35% in size; also: potency is read from the fitted curve at half-maximal effect
# Summary of the method: (§1)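 Each medium arm—HPLM with 10% dialyzed FBS, or RPMI1640 with 5 mM glucose and 10% untreated or dialyzed FBS—was screened against an 11-point, 3-fold compound titration for 48 h at 37 °C, with CellTiter-Glo luminescence as endpoint.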
# [6] = Quantitative highthroughput screen to assess conditional lethalithy of NOMO1 cells grown in RPMI1640 with dialyzed fetal bovine serum (RPMI+ds) (AID 1963877); also: nearly all actives have a fitted effect of over 30% in size; also: potency is read from the fitted curve at half-maximal effect; as to Viability: series mostly up to about 46 µM
# Summary of the method: as §1
# [7] = Quantitative highthroughput screen to assess conditional lethalithy of NOMO1 cells grown in Human Plasma-Like Medium with dialyzed fetal bovine serum (HPLM+ds) (AID 1963878); also: nearly all actives have a fitted effect of over 35% in size; also: potency is read from the fitted curve at half-maximal effect
# Summary of the method: as §1
# [8] = Quantitative highthroughput screen to assess conditional lethalithy of P12 Ichikawa cells grown in Human Plasma-Like Medium with dialyzed fetal bovine serum (HPLM+ds) (AID 1963879); conditions: Potency: viability; also: series mostly up to about 46 µM; nearly all actives have a fitted effect of over 35% in size
# Summary of the method: as §1
# [9] = Quantitative highthroughput screen to assess conditional lethalithy of P12 Ichikawa cells grown in RPMI1640 with dialyzed fetal bovine serum (RPMI+ds) (AID 1963880); conditions: Potency: P12-Ichikawa viability; also: nearly all actives have a fitted effect of over 35% in size
# Summary of the method: as §1
# [10] = Quantitative highthroughput screen to assess conditional lethalithy of P12 Ichikawa cells grown in RPMI1640 with untreated serum (RPMI+s) (AID 1963881); conditions: Potency: viability
# Summary of the method: as §1
# [11] = Quantitative highthroughput screen to assess conditional lethalithy of SEM cells grown in Human Plasma-Like Medium with dialyzed fetal bovine serum (HPLM+ds) (AID 1963882)
# Summary of the method: as §1
# [12] = Quantitative highthroughput screen to assess conditional lethalithy of SEM cells grown in RPMI1640 with unreated serum (RPMI+s) (AID 1963883); also: nearly all actives have a fitted effect of over 35% in size
# Summary of the method: as §1
# [13] = Quantitative highthroughput screen to assess conditional lethalithy of SEM cells grown in RPMI1640 with dialyzed fetal bovine serum (RPMI+ds) (AID 1963884)
# Summary of the method: as §1
# [14] = Cellular viability qHTS for adrenocortical cancer (ACC) cell line SW-13 (AID 1963989); conditions: SW-13 ACC cells viability, CellTiter-Glo, 48 h; activity (max response): stronger effect = lower value;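 also: cells grown in serum-free medium with ITS supplement; nearly all actives have a fitted effect of over 65% in size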
# Summary of the method: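 Viability was read as CellTiter-Glo luminescence after 48 h compound treatment (up to 46 uM final) of SW-13 cells grown serum-free; titration curves were fit with a four-parameter logistic model to give IC50 and efficacy.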
smiles,measurement,setting,value
Cn1ncnc1COc1nn2c(-c3cc(F)ccc3F)nnc2cc1C(C)(C)C,Potency,[1],4.47 µM (active)
same,Potency,[2],inactive
same,Potency,[3],inactive
O=C(NCC(O)CO)c1ccncc1Nc1ccc(I)cc1F (configuration not stated),Potency,[1],inactive
same,Potency,[2],0.366 µM (active)
same,Potency,[3],0.164 µM (active)
O=C(NCc1ccccn1)Nc1nnc(-c2ccco2)o1,Potency,[1],inactive
same,Potency,[2],inactive
same,Potency,[3],inactive
C[C@@H]1CN(c2c(F)c(F)c3c(=O)c(C(=O)O)cn(C4CC4)c3c2F)C[C@H](C)N1,Potency,[1],inactive
same,Potency,[2],inactive
same,Potency,[3],4.61 µM (active)
same,"viability, % of control",[3],79.8% [at 9.25 µM]
same,Potency,[4],inactive
Cn1nc(-c2ccc(C(F)(F)F)cc2)nc2c(=O)n(C)c(=O)nc1-2,Potency,[1],inactive
same,Potency,[2],3.66 µM (active)
same,Potency,[3],4.11 µM (active)
O=c1[nH]c(-c2ccc(C(F)(F)F)cc2)nc2c1CSCC2,Potency,[1],inactive
same,Potency,[2],2.35 µM (active)
same,Potency,[3],inactive
same,Potency,[5],inactive
same,Potency,[6],inactive
same,Potency,[7],inactive
same,Potency,[8],inactive
same,Potency,[9],inactive
same,Potency,[10],inactive
same,Potency,[11],inactive
same,Potency,[12],inactive
same,Potency,[13],inactive
same,activity (max response),[14],-10.8%
CCN1C[C@H](C)n2c(c(O)c3c(=O)n(Cc4ccc(F)c(Cl)c4)nc(C(=O)NC)c32)C1=O,Potency,[1],inactive
same,Potency,[2],inactive
same,Potency,[3],inactive
same,Potency,[5],23.5 µM (active)
same,Potency,[6],16.6 µM (active)
same,Potency,[7],16.6 µM (active)
same,Potency,[8],inactive
same,Potency,[9],inactive
same,Potency,[10],inactive
same,Potency,[11],inactive
same,Potency,[12],inactive
same,Potency,[13],inactive
Nc1ccc(S(N)(=O)=O)cc1,Potency,[1],inactive
same,Potency,[2],inactive
same,Potency,[3],inactive
same,Potency,[5],inactive
same,Potency,[6],inactive
same,Potency,[7],inactive
same,Potency,[8],inactive
same,Potency,[9],inactive
same,Potency,[10],inactive
same,Potency,[11],inactive
same,Potency,[12],inactive
same,Potency,[13],inactive
same,activity (max response),[14],16.5% and -23.7%
same,Potency,[4],inactive
CCCCOC(=O)NC(=O)C1c2ccccc2Oc2ccccc21,Potency,[1],inactive
same,Potency,[2],inactive
same,Potency,[3],inactive
O=C(c1ccc(C(=O)N2CCC(N3CCCC3)CC2)c(Nc2ccccc2)c1)N1CCC(N2CCCC2)CC1,Potency,[1],inactive
same,Potency,[2],inactive
same,Potency,[3],inactive
same,Potency,[5],inactive
same,Potency,[6],inactive
same,Potency,[7],inactive
same,Potency,[8],inactive
same,Potency,[9],inactive
same,Potency,[10],inactive
same,Potency,[11],inactive
same,Potency,[12],inactive
same,Potency,[13],inactive
same,activity (max response),[14],11.8%
same,Potency,[4],inactive
COc1cncc(C#Cc2ccccn2)c1,Potency,[1],inactive
same,Potency,[2],inactive
same,Potency,[3],inactive
CCCCCCCC(=O)[O-].CCCCCCCC(=O)[O-].[Zn+2],Potency,[1],inactive
same,Potency,[2],inactive
same,Potency,[3],inactive
O=C1NC(=Nc2ccccc2F)S/C1=C\c1ccc(C(=O)O)cc1,Potency,[1],inactive
same,Potency,[2],inactive
same,Potency,[3],inactive
CCNC(=O)Nc1ccc(-c2nc3c(c(N4CCOC[C@@H]4C)n2)CCN(c2ncccn2)C3)cc1,Potency,[1],inactive
same,Potency,[2],0.13 µM (active)
same,Potency,[3],0.164 µM (active)
CN1CCN(c2c(F)cc3c(=O)c(C(=O)O)cn(CCF)c3c2F)CC1,Potency,[1],inactive
same,Potency,[2],inactive
same,Potency,[3],inactive
same,Potency,[5],inactive
same,Potency,[6],inactive
same,Potency,[7],inactive
same,Potency,[8],inactive
same,Potency,[9],inactive
same,Potency,[10],inactive
same,Potency,[11],inactive
same,Potency,[12],inactive
same,Potency,[13],inactive
same,activity (max response),[14],-1.49%
Cc1coc2c1C(=O)C(=O)c1c-2ccc2c1CCCC2(C)C,Potency,[1],inactive
same,Potency,[2],1.86 µM (active)
same,Potency,[3],1.86 µM (active)
same,Potency,[5],inactive
same,Potency,[6],inactive
same,Potency,[7],inactive
same,Potency,[8],inactive
same,Potency,[9],inactive
same,Potency,[10],inactive
same,Potency,[11],inactive
same,Potency,[12],inactive
same,Potency,[13],inactive
same,activity (max response),[14],2.82%
Cc1onc(-c2ccccc2)c1C(=O)N[C@@H]1C(=O)N2[C@@H]1SC(C)(C)[C@@H]2C(=O)O,Potency,[1],inactive
same,Potency,[2],inactive
same,Potency,[3],inactive
COC(=O)[C@H](CC1C=NC=N1)NCC12CC3CC(CC(C3)C1)C2 (some centres not stated),Potency,[1],inactive
same,Potency,[2],inactive
same,Potency,[3],inactive

# Reference: PubChem BioAssay (NCATS)
